POLH inh: inhibitors of human DNA polymerase eta | Q9Y253 | recombinant Pol eta, fluorescent DNA replication assay | Potency, µM (highest dose often 114 µM), for the others: top-dose activity change, negative = inhibition, most hits filed as inhibitors | 390,000 compounds, 1.2% hits | AID 588591; note: % is set by controls: 0 for no effect and ±100 for the full control effect
Target sequence (Q9Y253 whole entry, looked up): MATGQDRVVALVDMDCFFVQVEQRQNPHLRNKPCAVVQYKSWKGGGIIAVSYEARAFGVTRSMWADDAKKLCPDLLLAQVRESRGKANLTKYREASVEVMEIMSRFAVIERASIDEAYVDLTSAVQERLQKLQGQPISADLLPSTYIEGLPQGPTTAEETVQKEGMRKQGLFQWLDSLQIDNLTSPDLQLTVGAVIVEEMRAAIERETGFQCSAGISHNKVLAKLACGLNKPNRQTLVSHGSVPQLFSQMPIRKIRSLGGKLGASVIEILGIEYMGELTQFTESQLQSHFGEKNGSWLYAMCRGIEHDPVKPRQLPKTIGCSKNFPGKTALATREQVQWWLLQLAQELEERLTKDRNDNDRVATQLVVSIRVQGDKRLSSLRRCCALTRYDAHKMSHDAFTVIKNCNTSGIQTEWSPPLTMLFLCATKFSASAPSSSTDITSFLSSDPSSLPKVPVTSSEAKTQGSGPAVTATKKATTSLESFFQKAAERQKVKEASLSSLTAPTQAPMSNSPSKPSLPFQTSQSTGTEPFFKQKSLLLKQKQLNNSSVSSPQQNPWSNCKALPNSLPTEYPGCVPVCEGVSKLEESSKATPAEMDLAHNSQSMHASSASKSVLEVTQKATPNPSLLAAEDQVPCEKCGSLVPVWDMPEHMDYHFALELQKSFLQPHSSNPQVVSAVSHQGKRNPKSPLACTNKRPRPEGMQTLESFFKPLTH
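Pol eta at 10 nM preincubated with compounds 15 min at room temperature; reaction started with fluorescent substrate (50 nM final) and read kinetically at 0 and 10 min.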
POLI inh: blocks human DNA polymerase iota activity | Pol iota fluorescent replication assay, 10 min | Potency, µM (highest dose often 115 µM), for inactives: at the highest dose activity, negative = inhibition, usual class: inhibitors | AID 588590 | Q9UNA4 | 390,000 compounds, 1% hits
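Pol iota at 10 nM preincubated 15 min with compounds at room temperature; reaction started with fluorescent substrate, 50 nM final. Fluorescence read kinetically at 0 and 10 min; buffer-only wells as negative control.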
GLS inhibitor: inhibitors of human glutaminase (GLS) | GLS enzymatic activity, qHTS titration | Potency, µM (series often up to 45.5 µM), inactives show at the top dose activity change, negative = inhibition, hits mostly inhibitors | 410,000 compounds, 0.21% hits | AID 624170; note: % is set by controls: 0 for no effect and ±100 for the full control effect
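Read-out is an Amplex red fluorescence increase coupled through glutamate oxidase and HRP, measured before and after 30 min room-temperature incubation. hKGA is in 45 mM KH2PO4 (pH 8.2) with 0.02% Tween-20; glutamine added as 1mM solution.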
APE1 inh: blocks human APE1 abasic DNA cleavage. Potency, µM (top dose mostly 65.8 µM), inactives show at the top dose activity change, negative = inhibition, actives largely listed as inhibitors. 350,000 compounds, 0.35% hits. AID 2517. P27695. recombinant APE1, TAMRA/BHQ-2 abasic DNA cleavage fluorescence;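 note: plate controls were vehicle for no effect and reference inhibitor for full effect; nearly all actives have a fitted effect of over 55% in size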
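APE1 at 0.75 nM preincubated 15 min at room temperature with compound. Reaction then started with 50 nM double-stranded THF-abasic substrate labelled with TAMRA/BHQ-2, and 525/598 nm fluorescence read kinetically. Activity taken as third-minus-first read difference, normalized to DMSO and NSC13755 controls.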
Pol beta inh: blocks human DNA polymerase beta activity; AID 485314; Pol beta primer extension/strand displacement, fluorescence kinetic; Potency, µM (doses to about 114 µM), without a hit: at the top dose activity change, negative = inhibition, usual class: inhibitors; 340,000 compounds, 1.3% hits; P06746; note: % is set by controls: 0 for no effect and ±100 for the full control effect
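Curves were derived by four-parameter Hill fits of normalized qHTS data. The kinetic fluorescent primer-extension read was taken at 0 and 10 min after 50 nM substrate, following a 15 min room-temperature preincubation of 10 nM enzyme with compounds.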
POLK inh: blocks human DNA polymerase kappa activity | purified Pol kappa, fluorescent DNA synthesis assay, 10 min | 400,000 compounds, 0.53% hits | Potency, µM (top dose mostly 107 µM), without a hit: at the highest dose activity, negative = inhibition, actives largely listed as inhibitors; note: % is set by controls: 0 for no effect and ±100 for the full control effect
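First, compounds were pin-transferred onto 10 nM Pol kappa. After 15 min at room temperature, substrate was added to 50 nM final. Fluorescence was then measured kinetically at 0 and 10 min.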
* = called active by the depositor; ? = inconclusive; . = not tested or not shown; ! = not active in a repeat; [ ] = another dose, or the depositor's remark. An excerpt weighted towards active compounds, which were near 2.4% of everything screened. Calls come from the whole dose curve; as a rule, active = well fitted curve in the direction sought with a large enough effect; inconclusive = small, poorly fitted or top-dose-only effect, or another doubt; inactive = no such curve, though single readings can be large; an effect the other way counts as inactive or inconclusive. Potency is the fitted concentration of half-maximal effect.

SMILES	POLH inh	POLI inh	GLS inhibitor	APE1 inh	Pol beta inh	POLK inh
Cn1nc(-c2ccc(OCC(=O)Nc3ccccc3)cc2)c2ccccc2c1=O	7%	5%	7%	1%	-21%	-8%
CC(OC(=O)c1ccccn1)C(=O)Nc1ccc2c(c1)OCCO2 (stereo unspecified)	-2%	11%	-3%	28%	.	6%
O=C(COc1ccc2c3c(c(=O)oc2c1)CCCC3)NCCCn1ccnc1	-6%	1%	12%	41%	21%	-7%
Oc1c(Br)cc(Br)cc1CNc1cccc2cccnc12	-18%	?	16%	-13%	45µM*	?
COCCn1nnnc1CN(Cc1cc2cc(OC)c(OC)cc2[nH]c1=O)C1CCCC1	-13%	11%	5%	-12%	4%	-6%
O=C(O)c1ccccc1N=Nc1c(O)[nH]c2ccc([N+](=O)[O-])cc12	22µM*	?	9%	?	50µM*	-42%
CCCN(C(=O)COC(=O)c1cc(CC)c(C)s1)c1c(N)n(Cc2ccccc2)c(=O)[nH]c1=O	18µM*	40µM*	-6%	-4%	.	?
Oc1ccc(-c2csc(Nc3ccccn3)n2)cc1O	18µM*	?	?	-23%	7.9µM*	?
CSc1cccc(NC(=S)N2CCC(N(C)C3CCCCCC3)CC2)c1	-13%	44%	?	-1%	11%	-1%
COC(=O)c1cc(C#N)c(OC)nc1C	-21%	82%	4%	-4%	7%	3%
CN1C=C/C(=C\c2cc[n+](C)c3ccccc23)c2ccccc21	-30%	12%	-8%	3%	?	1%
C/C(=N\Nc1nc(-c2ccc(C)cc2C)cs1)c1cc2ccccc2oc1=O	-9%	1%	16%	-1%	22µM*	-7%
CC(C)(C)c1ccc(/C=C2\Oc3cc(O)ccc3C2=O)cc1	-3%	-3%	5%	15%	0%	-16%
NC(CCCCCP(=O)(c1ccccc1)c1ccccc1)C(=O)O (stereo unspecified)	0%	79µM*	?	14µM*	18µM*	-26%
O=C(CN1c2ccccc2Sc2ccccc21)NNC(=S)Nc1ccc(Cl)cc1	-11%	151%	16µM*	?	-5%	-14%
Cc1c(NS(=O)(=O)c2cccc(C(=O)NCc3ccc(Cl)cc3)c2)c(=O)n(-c2ccccc2)n1C	-2%	15%	13%	-2%	?	-11%
CC1CCN(C(=O)COC(=O)/C=C/c2ccc(Br)o2)CC1	-12%	18µM*	-9%	17%	.	?
CCOC(=O)c1sc(NC(=O)CS(=O)(=O)c2ccc(C)cc2)nc1C	-18%	43%	8%	-12%	31%	4%
CCOC(=O)C(C(=O)OCC)C(c1ccccc1)N1CCN(c2ccccc2)CC1 (stereo unspecified)	?	-18%	20%	.	.	5%
CCOc1cccc(C(c2c(C)n(C)n(-c3ccccc3)c2=O)c2c(C)n(C)n(-c3ccccc3)c2=O)c1OC	-20%	-1%	0%	3%	-3%	-11%
COc1cc(/C=C(\C(=O)O)c2ccc(S(=O)(=O)N3CCCC3)s2)cc(OC)c1	?	?	13%	-13%	.	-16%
COc1ccc(-n2nc(C(=O)N3CCCCC3)c3ccccc3c2=O)cc1	-6%	15%	16%	4%	-16%	-6%
CC(NC(=O)COC(=O)c1cn(-c2ccccc2)nc1-c1cccs1)c1ccccc1 (stereo unspecified)	79µM*	?	3%	-2%	-9%	-17%
C=CCn1c(C)cc(C(=O)COC(=O)c2ccc3c(c2)NC(=O)CS3)c1C	?	?	-4%	21%	40µM*	?
Cc1ccc(S(=O)(=O)/N=C2\C=C(Nc3cccc(C(=O)O)c3)C(=O)c3ccccc32)c(C)c1	22µM*	5µM*	19%	53%	?	-17%
COc1ccc(/C=C2/C(=O)N(c3ccccc3)N=C2C)cc1OC	-8%	2.5µM*	8%	-2%	?	-3%
O=C1/C(=C/c2ccc(O)c(O)c2)SC(=S)N1Nc1ccccc1	7.9µM*	14µM*	46%	70%	-12%	-42%
CN1CCN(CC(=O)Nc2sc3c(c2C(=O)Nc2ccccc2)CCCC3)CC1	0%	13%	9%	6%	2%	7%

Screens: PubChem BioAssay, National Center for Advancing Translational Sciences (NCATS)
